# High-throughput results: PubChem BioAssay, National Center for Advancing Translational Sciences (NCATS)
# The list is not random: actives were taken first. Their share in the collection is about 1%.
# TRPML1 ag – activates the human TRPML1 channel | activation, % (no concentration beside the values) | AID 624414 | actives 0.12% (n = 410,000) | TRPML1-expressing cells, Ca2+ dye fluorescence, FDSS | Q9GZU1; in the data active = activation above about 50%; inconclusive = mostly about 30% to 49%; note: 0% is about no effect
#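 TRPML1-DL cells, Tet-induced overnight (~16 h, 37 degrees C), loaded 45-90 min at room temperature with Ca8 no-wash calcium dye plus quencher. FDSS fluorescence: 10 s baseline, compound pin-transfer, 110 s agonist read, then EC80 54-4 (4uM final) and 110 s antagonist read.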
# TRPML1 blocker – human mucolipin-1 channel inhibition. Q9GZU1. TRPML1-inducible cells, Ca2+ dye fluorescence, FDSS; stronger effect = lower value; inhibition of EC80 agonist-evoked calcium signal. activity change, negative = inhibition, % (no concentration beside the values). actives 0.02% (n = 390,000); in the data active = activity change below about -50%; inconclusive = between about -30% and that limit;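 note: stimulus is agonist 54-4 at its EC80 concentration; % is set by controls: 0 for no effect and ±100 for the full control effect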
#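 TRPML1-DL cells, Tet-induced overnight (~16 h, 37 °C) at 1,500 cells/well, were loaded with Ca8 no-wash dye plus quencher for 45-90 min at room temperature. Compounds were pinned during FDSS kinetic reading; agonist 54-4 at EC80 (4 uM final) then added.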
# hERG WT inh – KCNH2 (human, wildtype) channel inhibition; U2OS, BacMam KCNH2, thallium flux FluxOr; stronger effect = lower value; AID 720551; actives 0.37% (n = 340,000); Q12809; activity change, % at 1.84 µM;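 active = maximum activity change below -70%; inconclusive = maximum activity change between -70% and -50%; inactive = maximum activity change above -50%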; note: % is set by controls: 0 for no effect and ±100 for the full control effect
#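 U2OS cells transduced with wild-type KCNH2 virus are loaded with FluxOr dye for 45 min, and thallium flux is measured in kinetic reads before and after stimulation buffer. Rate constants are normalized to DMSO controls.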
# GRP78 ERSR act – ER stress response induction in glioma | U87-MG GRP78 promoter luciferase reporter, 16 h | Potency, µM, inactives show at the top dose activation, hits mostly activators | AID 602332 | actives 0.02% (n = 420,000); active = well fitted activation curve with a large enough effect; inconclusive = small, poorly fitted or top-dose-only effect; inactive = no such curve, though single readings can be large or run the other way; note: potency is the fitted concentration of half-maximal effect; series mostly up to about 76 µM; % of control where 0% means no effect; nearly all actives have a fitted effect of over 35% in size
#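 ERSR induction read as luciferase luminescence (Bright-Glo, 10 min at room temperature) in stably transfected human U87-MG glioma cells exposed to compounds for 16 h, using GRP78 as sensor.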
# TSG101-PTAP inh – blocks PTAP/TSG101 interaction to inhibit HIV-1 budding; 340,000 tested, under 10 active; Fluorescence polarization, FITC-PTAP peptide / Tsg101 binding; AID 493005; Q99816; Potency, µM (series often up to 115 µM), for the others: at the highest dose activity change, negative = inhibition, hits mostly inhibitors; active = well fitted inhibition curve with a large enough effect in the main read-out, with a control signal flat, not every such curve was filed as active; inconclusive = small, poorly fitted or top-dose-only effect, or effect the other way, or a change in a side signal; inactive = no such curve, though single readings can be large or run the other way; note: potency is the fitted concentration of half-maximal effect; % of control where 0% means no effect
# Target sequence (Q99816 whole entry, looked up): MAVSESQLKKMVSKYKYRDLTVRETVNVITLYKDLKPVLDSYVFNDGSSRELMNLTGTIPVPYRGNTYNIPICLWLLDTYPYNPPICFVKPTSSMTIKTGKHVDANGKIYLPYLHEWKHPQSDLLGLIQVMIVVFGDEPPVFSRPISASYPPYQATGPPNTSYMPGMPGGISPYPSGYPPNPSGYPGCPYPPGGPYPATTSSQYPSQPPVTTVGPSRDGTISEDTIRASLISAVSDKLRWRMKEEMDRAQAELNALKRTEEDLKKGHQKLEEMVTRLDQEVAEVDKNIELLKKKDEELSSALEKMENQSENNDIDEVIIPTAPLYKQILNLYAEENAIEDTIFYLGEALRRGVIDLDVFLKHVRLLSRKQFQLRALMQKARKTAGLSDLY
#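 FP read-out: FITC-PTAP peptide, 50 nM final, binding Tsg101 binding domain, 10 uM final; 20 min, r.t.; 10 mM HEPES pH 7.5, 0.15 M NaCl, 0.01% Tween 20, 3 mM EDTA, 0.1 mM TCEP.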
# KCNH2 3.1 inh – blocks the human KCNH2 3.1 channel isoform. U2OS KCNH2 3.1, thallium flux FluxOr; stronger effect = lower value. activity change, % (tested at about 1.8 µM). actives 0.95% (n = 340,000). AID 720553;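 active = maximum activity change below -70%; inconclusive = maximum activity change from -70% to -50%; inactive = maximum activity change above -50%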;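 note: thallium influx rate constant from kinetic fluorescence after stimulation buffer; % is set by controls: 0 for no effect and ±100 for the full control effect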
#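 Virally transduced U2OS (3.1 isoform, 4 h infection in dark at RT) → overnight 37 C → FluxOr + Red40 in HBSS/HEPES, 45 min → stimulation buffer, 2 min kinetic read → rate constant vs DMSO controls.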
# An asterisk follows results filed as active; ? = inconclusive; . = no result shown.
SMILES,TRPML1 ag,TRPML1 blocker,hERG WT inh,GRP78 ERSR act,TSG101-PTAP inh,KCNH2 3.1 inh
O=C(NCc1nc2ccccc2[nH]1)C1=C[C@@H](c2ccc(Br)cc2)C[C@@H](OCCCCO)O1,0,-2,-35,-1%,2%,-89*
Cc1nc2ccccn2c(=O)c1CCN1CCC(C(=O)c2ccc(F)cc2)CC1,-1,13,4,0%,-1%,-7
COc1ccc(C(=O)n2nc(-c3ccco3)nc2SC)cc1OC,0,78,-132*,-5%,-3%,-177*
Cc1ccc(S(=O)(=O)N(C)Cc2ccc(C(=O)N/N=C/c3ccc(OC(F)F)cc3)cc2)cc1,1,5,?,0%,-3%,-109*
Cc1ccc2c(/C=C/c3ccc(N(C)C)cc3)ccnc2c1C,19,.,.,0%,.,.
CCOC(=O)[C@@H](C)N(C(=O)OC(C)(C)C)S(=O)(=O)N(Cc1ccccc1)[C@H](C(=O)OC)C(C)C,-1,19,-4,-1%,-7%,-8
COc1ccc(C(CCN2CCN(c3ccccc3)CC2)c2c(OC)cc(OC)c3c(-c4ccccc4)cc(=O)oc23)cc1 (stereo not drawn),0,-8,-30,-3%,-2%,-34
O=C(NCc1cccnc1)c1ccc(S(=O)(=O)N2CCOCC2)cc1,0,-3,6,-1%,-6%,-11
Cc1cc(Nc2ccccc2)nc(NCc2ccccc2)n1,2,-3,0,-9%,-5%,2
Cc1ccc(Nc2cc(C)nc(-c3ccccc3)n2)cc1,3,13,22,4%,-1%,-77*
CCC(Sc1nc(-c2ccccc2)c(C#N)c(=O)[nH]1)C(=O)Nc1cc(C)on1 (stereo not drawn),0,-8,0,-2%,-9%,-71*
CCCCN1CCC(CN2C(=S)NC[C@@H]2CC(C)C)CC1,0,-9,39,1%,-4%,4
COc1nnc(-c2ccc(C)cc2)c2ccccc12,-1,7,-4,2%,-8%,-90*
Cn1nc(-c2ccc(Cl)cc2)c2cc(C(=O)N3CCCC3)sc21,1,1,-143*,-4%,0%,-209*
CC1CCc2sc3ncn4nc(C(=O)NCc5ccco5)nc4c3c2C1 (stereo not drawn),-1,4,6,-3%,-4%,-77*
OCCC1CN(CCCc2ccccc2)CCN1Cc1ccc(F)cc1 (stereo not drawn),1,-1,17,0%,1%,-1
CC(C)(C)c1ccc(CN(Cc2ccccc2)C(c2ccccn2)c2nnnn2C(C)(C)C)cc1 (stereo not drawn),56*,3,-4,-4%,-1%,-23
COc1cc(C=C2Cc3ccccc3C2=O)cc(OC)c1OC,-1,.,.,7%,.,.
COc1ccc(NC(=O)c2cccc(S(=O)(=O)N3CCN(C)CC3)c2)c(OC)c1,0,-2,-9,5%,0%,4
CCCCCOc1ccc(CSC(=N)N)cc1[N+](=O)[O-],4,15,29,-6%,-1%,-96*
CC(OC(=O)c1cc(Br)ccc1O)C(=O)Nc1ccc(S(=O)(=O)N2CCCC2)cc1 (stereo not drawn),0,-1,-3,-7%,-1%,-91*
Cc1ccc(C(C)C)c(OCC(=O)NCC2(N3CCOCC3)CCCCC2)c1,76*,-20,.,-4%,.,.
Cc1cc(-c2cc(F)cc3c2OC(CNC(=O)CCn2cncn2)C3)ccc1F (stereo not drawn),.,.,.,-2%,.,.
CCC(=O)Nc1ccc(NC(=O)CSc2nnnn2-c2ccc(OC)cc2)cc1,0,-8,0,-4%,-2%,7
CC(C)(C)OC(=O)N1CCC(c2c(C(=O)N3CCCCC3)cnn2-c2ccc(F)cc2F)CC1,0,-12,.,1%,.,.
SMILES,TRPML1 ag,TRPML1 blocker,hERG WT inh,GRP78 ERSR act,TSG101-PTAP inh,KCNH2 3.1 inh
Cc1cc(C)nc(/N=C(\N)Nc2ccc(CC(=O)OC(C)C)cc2)n1,68*,12,39,2%,-1%,-21
COc1ccc(CN2C3CCCC2CC(NC(=O)Nc2ccccc2)C3)cc1 (stereo not drawn),0,-1,-36,-4%,-3%,-40
Cc1ccc(-c2nnc(SCC(=O)Nc3ccc(S(=O)(=O)N4CCCCCC4)cc3)o2)cc1,0,4,-13,3%,0%,-13
CCOc1ccc(CN2CCN(CCCn3cccn3)CC2CCO)cc1 (stereo not drawn),0,3,-25,-3%,-6%,-5
CN(C)c1ccc(/C=C/c2nc3ccccc3c(=O)n2-c2ccc(C(=O)O)cc2)cc1,64*,19,-8,0%,?,18
O=C1C=C(c2ccc3ncccc3c2)C[C@@H](c2ccc(F)cc2)C1,2,8,1,-2%,0%,-3
O=C(NC1CCCc2ccccc21)c1cncc(Br)c1 (stereo not drawn),1,6,3,-6%,0%,-71*
Cc1ccc(S(=O)(=O)CC(C)N2CCOCC2)c(S(=O)(=O)CC(C)N2CCOCC2)c1 (stereo not drawn),-1,6,-224*,-6%,-9%,8
Cc1ccc(CN2CCN(Cc3cccn3-c3ccccn3)CC2CCO)cc1 (stereo not drawn),0,-1,-76*,-2%,-2%,-72*
CC(=O)Nc1ccc(SCC(=O)c2cc(C)n(-c3ccccc3F)c2C)cc1,3,8,-9,-11%,-1%,0
O=C(Nc1ccccc1SCC1CSc2nc3ccccc3c(=O)n21)c1ccccc1 (stereo not drawn),0,6,1,-3%,-5%,-15
Cc1ccc(-c2ccnc(-n3ncc(C(=O)N(C)CC4CCCN(C)C4)c3C)n2)o1 (stereo not drawn),.,.,.,0%,.,.
COc1ccc(CNC(=O)COc2ccc(S(=O)(=O)N3CCCCC3)cc2)cc1,1,13,-131*,-4%,0%,-13
O=S(=O)(NC1CCCCC1N1CCN(c2ccc(F)cc2)CC1)c1ccccc1 (stereo not drawn),2,12,27,-2%,-2%,-81*
COc1cc(C)c(CN2CCC(Cc3ccccc3)CC2)cc1C,1,-3,36,-3%,1%,-28
